PP5 inh – PP5 phosphatase inhibitors, primary screen, biochemical, fluorescence. Serine/threonine-protein phosphatase 5 (Homo sapiens), P53041. purified PP5c, OMFP substrate fluorescence. inhibition, % at 6.7 µM. 320,000 compounds, 0.18% hits;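 active means inhibition above the campaign's mean inhibition across all tested compounds plus 3 SD, cut at about 9.5% in these data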;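 further: 0% = DMSO only and 100% = 100 µM cantharidin control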
MsrA inh – bovine MsrA enzyme inhibitors, primary screen, biochemical, absorbance, HTS | 360,000 compounds, 0.75% hits | Methionine sulfoxide reductase A (Bos taurus) | inhibition, % at 15.5 µM | purified bovine MsrA, absorbance read-out;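 further: 0% = vehicle wells with enzyme and 100% = reference inhibitor wells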
EBNA-1 inh – EBNA-1 DNA-binding inhibitors, primary screen, biochemical, fluorescence polarization. inhibition, % at 14.8 µM. 300,000 compounds, 0.34% hits; in the data active means inhibition above about 28%
ZTA counter – ZTA (EBV) inhibition in EBNA-1 counter-screen; inhibition, % at 11 µM; ZTA-DNA binding, fluorescence polarization; 320,000 compounds, 0.15% hits; in the data active means inhibition above about 33%
bovine MsrA act – bovine MsrA enzyme activators, primary screen, biochemical, absorbance, HTS; Methionine sulfoxide reductase A (Bos taurus); purified bovine MsrA, absorbance read-out; activation, % at 10.6 µM; 360,000 compounds, 0.3% hits; AID 602163, 2012; in the data active means activation above about 7.5%;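 further: 0% = vehicle and 100% = reference activator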
PP1 counter – PP1-alpha phosphatase inhibitors, primary screen, counter-screen for PP5 inhibitor project, biochemical, fluorescence, OMFP substrate, single point; purified PP1alpha; inhibition, % at 6.7 µM; Serine/threonine-protein phosphatase PP1-alpha catalytic subunit (Homo sapiens), P62136; 320,000 compounds, 0.9% hits;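 active means inhibition above the mean inhibition of all tested compounds plus 3 SD, computed separately for each screening campaign, cut at about 15% in these data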
Target sequence (P62136 whole entry, looked up): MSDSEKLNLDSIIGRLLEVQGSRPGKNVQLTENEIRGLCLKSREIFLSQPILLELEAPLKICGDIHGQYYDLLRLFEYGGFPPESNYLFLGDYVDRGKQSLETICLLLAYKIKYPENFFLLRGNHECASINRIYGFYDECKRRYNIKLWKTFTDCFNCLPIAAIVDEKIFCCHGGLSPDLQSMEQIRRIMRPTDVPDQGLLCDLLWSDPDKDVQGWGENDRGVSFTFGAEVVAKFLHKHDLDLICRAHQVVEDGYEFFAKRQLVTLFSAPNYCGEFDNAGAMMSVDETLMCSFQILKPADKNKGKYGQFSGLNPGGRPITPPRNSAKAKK
MsrA inh confirm – bovine MsrA inhibitors, retest, confirmation, biochemical, absorbance, HTS. inhibition, % at 15.5 µM. AID 651822, 2012. purified bovine MsrA, absorbance read-out. shares compounds with MsrA inh. 2,300 compounds, 41% hits;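 further: coupled to thioredoxin reductase with NADPH and selenocystamine and DMSO as substrate; 0% = vehicle only and 100% = full effect of reference inhibitor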
Active calls of the source: *; . = no result given. Shown are actives, neighbours in structure and some others; about 2.3% of the full set was active somewhere. Unless noted, no stated cut-off is given here; in the data, active means inhibition above about 4.5%; inactive means the rest.

SMILES	PP5 inh	MsrA inh	EBNA-1 inh	ZTA counter	bovine MsrA act	PP1 counter	MsrA inh confirm
Cc1cc(/N=C/C=C2\N(C)c3ccccc3C2(C)C)n(CCC#N)n1	0.8	5.4*	9.4	-12.3	-2.8	0.5	2.9
O=C(Nc1ccc(Oc2ccccc2)cc1)C1CC1	0.5	-0.5	10.3	-2.0	-7.5	-0.4	.
C[C@]12c3[nH]c4cc(-c5ccco5)ccc4c3CCN1C(=O)[C@@H](CC(=O)NCCc1ccccn1)C[C@@H]2C(=O)N1CCCCC1	.	2.1	.	.	-11.9	.	.
Cc1cc(C)cc(NS(=O)(=O)c2ccc3[nH]cc(C(=O)N4CCc5ccccc54)c(=O)c3c2)c1	0.8	0.8	-5.4	-8.9	-3.9	7.0	.
COC(=O)C(NC(=O)c1ccccc1)=C1C=C(C)OC(C)=C1	-0.4	5.3*	2.4	10.2	-0.2	-6.1	3.9
Nc1ccc(-c2nc3ccc(N)cc3o2)cc1	-0.9	4.8*	2.8	9.8	-2.0	-0.6	5.4*
CC(C)C[C@H]1CN([C@@H](Cc2ccccc2)CN2CCC[C@H]2CN2C(=O)C(=O)NC[C@@H]2Cc2ccc(O)cc2)C(=O)C(=O)N1CC1CCCCC1	.	1.2	.	.	-2.0	.	.
CCn1c(SCC(=O)Nc2cccc(NC(=O)c3cccs3)c2)nnc1-c1ccncc1	-4.5	.	-4.8	-4.9	-3.5	5.5	.
CCOC(=O)C1=C(c2ccccc2)N=c2s/c(=C\c3cc(OC)c(OC)c(OC)c3)c(=O)n2C1c1cccs1 (configuration not stated)	2.7	-0.1	-0.3	5.6	-10.7	0.2	.
Cc1oc2c(CN3CCOCC3)c(O)ccc2c(=O)c1-c1ccc(Cl)cc1	2.5	5.3*	-5.6	9.2	-10.9	1.5	1.3
CCOc1ccc(C2C3=C(Nc4nc(N)[nH]c(=O)c42)c2ccccc2C3=O)cc1 (configuration not stated)	0.6	0.2	0.1	3.1	-4.4	1.9	.
NC(=O)C1CCN(C(=O)COCc2cc(-c3ccc4c(c3)OCO4)on2)CC1	0.0	0.4	-0.4	-8.6	-4.2	-3.6	.
CCOC(=O)/C(=C/C=C/c1ccccc1)NC(=O)c1ccccc1	1.9	5.6*	-2.4	13.6	-5.5	0.8	2.0
Cc1cc(=O)[nH]c(N/N=C/c2sccc2C)n1	-1.0	4.8*	-1.5	0.6	-4.2	-2.3	5.3*
COc1cc(NC(=O)c2ccc(OC)c([N+](=O)[O-])c2)ccc1NC(=O)c1ccco1	3.0	-0.3	4.9	-10.2	-11.9	1.3	.
O=C(N=Nc1c(O)[nH]c2ccccc12)c1ccccc1NS(=O)(=O)c1cccs1	4.5	4.8*	9.5	-17.9	-10.8	-0.7	3.9
c1ccc(-c2csc(-n3cccn3)n2)cc1	5.0	0.6	-10.2	-8.1	-4.2	0.3	.
COc1ccc(/C=C(/NC(=O)c2ccccc2)C(=O)N/N=C/c2cccs2)cc1OC	2.0	4.8*	-10.1	-8.9	-7.4	-3.5	6.0*
CN(C)c1ccc(/C=N/NC(=O)CNC(=O)c2ccco2)cc1	-0.2	4.2	-1.9	-3.6	-4.0	-2.7	.
COC(=O)c1ccc(C2/C(=C(\O)c3ccc4c(c3)OCCO4)C(=O)C(=O)N2c2nnc(C)s2)cc1 (configuration not stated)	-1.5	0.5	-1.4	12.0	-3.8	-0.7	.
COc1ccc(C(=O)NNC(=S)NC(=O)/C=C/c2cccs2)cc1	-1.6	1.1	1.0	15.0	-1.4	-2.8	.
CCOc1cc(S(=O)(=O)N(CC)CC)c(OCC)cc1-n1cnnn1	5.0	25.2*	-7.9	3.0	-8.1	-4.2	22.5*
Cc1cc(NS(=O)(=O)c2ccc(NC(=O)Cc3ccc(Cl)c(Cl)c3)cc2)no1	.	-0.6	.	.	-3.9	.	.
NC(=O)N/N=C/c1ccc(-c2ccc(S(=O)(=O)Nc3ncccn3)cc2)o1	.	5.7*	.	.	-1.5	.	6.4*
Cc1cc(C)cc(NCCC#N)c1	-2.3	-1.2	2.0	-1.0	-1.0	8.5	.
O=c1oc2ccccc2cc1-c1cn2cccnc2n1	0.2	5.8*	3.7	5.6	0.9	-1.8	5.0*
COC(=O)[C@]12C[C@H](CC(=O)N3CCSCC3)C(=O)N(CCC3=CCCCC3)C1=C[C@H](C(C)(C)C)O[C@@H]2C	.	-0.9	.	.	.	.	.

Screening data as filed in PubChem.
